Data published in ChEMBL document CHEMBL1201862, “PubChem BioAssay data set” (2004).
Among all 44,000 sequences or so, about 4,100 (9.3%) were called active. No stated cut-off is given here; in the data, active = GI50 up to about 1.1 µM and inactive = higher. Shown is part of a subset that was picked to be rich in actives. Measured potencies and affinities stand elsewhere.

tested on: MDA-MB-435

Row | Substance | GI50 [µM]
1 | [Bis(aminomethyl)tetramethylenesilane]dichloropaltinum(II), CHEMBL2146205 | 3.51
2 | [Bis(aminomethyl)tetramethylenesilane]tetrachloropaltinum(IV), CHEMBL2146189 | 9.02
3 | CISPLATIN, CHEMBL11359 | 5.96
4 | [Bis(aminomethyl)pentamethylenesilane]tetrachloropaltinum(IV), CHEMBL2146204 | 0.438
5 | [Bis(aminomethyl)pentamethylenesilane]dichloropaltinum(II), CHEMBL2146202 | 1.31
6 | [Bis(aminomethyl)dimethylsilane]tetrachloroplatinum(IV), CHEMBL2146190 | 13.9
